In the library only some 7.5% were active in any assay of this set; here they are far more common.
ELG1 DNA repair: qHTS screen for small molecules that inhibit ELG1-dependent DNA repair in human embryonic kidney (HEK293T) cells expressing luciferase-tagged ELG1 | AID 504467, 2011 | 330,000 compounds, 2.3% hits | HEK293T ELG1-luciferase reporter, luminescence, 16 h; DNA damage induced by 5-fluorouridine | Potency, µM (titrated, usually from 46.1 µM), for the others: at the highest dose activity change, negative = inhibition, usual class: inhibitors; note: potency is the fitted concentration of half-maximal effect; nearly all actives have a fitted effect of over 55% in size
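Reporter activity after DNA damage by 5-fluorouridine is monitored. Compound-treated cells incubate 16 hr at 37 °C, then ONE-Glo is added for 30 min before luminescence reading.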
B2AR arrestin: qHTS assay of beta-arrestin-biased ligands of beta2-adrenergic receptor. AID 492947, 2010. beta-arrestin recruitment to beta2AR, cell-based reporter. Potency, µM (doses to about 46.1 µM), without a hit: top-dose activation, actives largely listed as activators. 330,000 compounds, 0.02% hits;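 note: potency is the fitted concentration of half-maximal effect; 0% = DMSO controls and full agonism = EC100 isoproterenol or metaproterenol; nearly all actives have a fitted effect of over 65% in size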
Gal4-VP16 FLuc: VP16 counterscreen qHTS for inhibitors of ROR gamma transcriptional activity. Potency, µM (top dose mostly 53.6 µM), without a hit: at the highest dose activity, negative = inhibition, actives largely listed as inhibitors. AID 2546, 2010. Drosophila S2 Gal4-VP16 UAS-luciferase, luminescence, 20 h. 310,000 compounds, 3.5% hits;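 note: Gal4-VP16 expression switched on by copper sulfate through the metallothionein promoter; potency is the fitted concentration of half-maximal effect; nearly all actives have a fitted effect of over 50% in size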
RORgamma inh: qHTS for inhibitors of ROR gamma transcriptional activity; Nuclear receptor ROR-gamma (Mus musculus), P51450; Drosophila S2 Gal4-RORgamma UAS-luciferase reporter, 20 h; Potency, µM (series often up to 53.6 µM), for inactives: at the top dose activity change, negative = inhibition, most hits filed as inhibitors; 310,000 compounds, 5.4% hits; AID 2551, 2010; note: potency is the fitted concentration of half-maximal effect; nearly all actives have a fitted effect of over 60% in size
Target sequence (P51450 whole entry, looked up, the tested form may be a part): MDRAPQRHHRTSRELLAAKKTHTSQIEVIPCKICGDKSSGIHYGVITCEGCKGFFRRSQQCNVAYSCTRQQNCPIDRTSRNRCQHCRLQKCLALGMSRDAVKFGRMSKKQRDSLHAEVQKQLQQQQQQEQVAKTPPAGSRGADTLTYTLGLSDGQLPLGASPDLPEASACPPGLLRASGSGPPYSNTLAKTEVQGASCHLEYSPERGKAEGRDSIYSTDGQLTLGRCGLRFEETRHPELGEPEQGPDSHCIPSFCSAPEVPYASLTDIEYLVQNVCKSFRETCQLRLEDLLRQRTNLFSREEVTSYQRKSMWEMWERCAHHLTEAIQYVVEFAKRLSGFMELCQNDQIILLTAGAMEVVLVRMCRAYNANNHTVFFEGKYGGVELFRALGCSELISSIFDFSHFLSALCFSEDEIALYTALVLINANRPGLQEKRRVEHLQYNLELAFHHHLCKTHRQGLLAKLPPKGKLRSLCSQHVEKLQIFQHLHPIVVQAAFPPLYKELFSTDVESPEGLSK
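Stably transfected Drosophila Schneider cells are the test system, with ROR gamma fused to Gal4 and luciferase under UAS control; luminescence is read after 20 hr of 700 uM copper sulfate induction at ambient temperature.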
TSHR antag: Antagonists of the Thyroid Stimulating Hormone Receptor: HTS campaign. Thyrotropin receptor (Homo sapiens), P16473. TSHR-expressing cells, TSH-stimulated cAMP HTRF, 2 h; hits give low values. activity change, negative = inhibition, % at 11.5 µM. 330,000 compounds, 0.2% hits. AID 504810, 2011;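 active = activity change below a set negative limit, meaning inhibition stronger than a set level, cut at about -70% in these data; inconclusive = activity change between two set negative limits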
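Read-out is FRET at 665 nm (cryptate excitation 337 nm) from a cryptate-tagged anti-cAMP antibody, competed by cell cAMP against cAMP-d2. Compounds are tested on freshly harvested TSHR cells challenged with 4nM TSH (EC80) for 2 hours at 37 deg C.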
* = called active by the depositor; u = inconclusive; x = not tested or not shown; ! = not confirmed by another sample; [ ] = another dose, or the depositor's remark. Unless noted, calls come from the whole dose curve; as a rule, active = well fitted curve in the direction sought with a large enough effect; inconclusive = small, poorly fitted or top-dose-only effect, or another doubt; inactive = no such curve, though single readings can be large; an effect the other way counts as inactive or inconclusive. Unless noted, % is set by controls: 0 for no effect and ±100 for the full control effect.

SMILES	ELG1 DNA repair	B2AR arrestin	Gal4-VP16 FLuc	RORgamma inh	TSHR antag
O=C(N=Nc1c(O)n(C2OC(=O)c3ccccc32)c2ccccc12)c1ccco1 (configuration not stated)	u	-1%	5%	13%	-8
O=C(Nc1ccccc1C(=O)N/N=C/c1ccco1)c1ccccc1Cl	3%	-1%	u	3.5µM*	-4
CC(=O)CC(c1ccccc1)c1c(O)c2cc(O)ccc2oc1=O (configuration not stated)	x	x	-9%	-2%	x
COc1cccc(NP(=O)(Oc2ccc(Cl)cc2)Oc2ccc(Cl)cc2)c1	21µM*	0%	u	u	-5
NC(=O)c1cc([N+](=O)[O-])cc([N+](=O)[O-])c1	x	x	-10%	-40%	x
C=CCCC#N	x	x	-13%	-8%	x
CC[C@@]1(O)C(=O)OCc2c1cc1n(c2=O)Cc2cc3ccccc3nc2-1	u	-1%	u	0.056µM*	-21
C[C@@H]1Cc2c(Cl)cc(C(=O)N[C@@H](Cc3ccccc3)C(=O)O)c(O)c2C(=O)O1	x	x	22µM*	u	x
Cc1ccc(S(=O)(=O)N2CCCC2c2cccnc2)cc1 (configuration not stated)	0%	-1%	-5%	10%	21
S=C1NC2(CCCCC2)NC12CCCCC2	20%	4%	u	8.9µM*	9
CN(C(=O)Cc1ccc(Cl)c(Cl)c1)[C@H](CN1CCCC1)c1ccccc1	x	x	2%	-24%	x
ClCBr	x	x	-13%	-18%	x
COC(=O)C1=C(c2ccc(-c3ccccc3)c(F)c2)C[C@@H]2CC[C@H]1N2C(=O)NCCCOC(C)C	-29%	0%	x	x	-83*
CC(=O)Nc1ccc(S(=O)(=O)N2CCSC2c2ccc(C)cc2)cc1 (configuration not stated)	16µM*	0%	-1%	20%	-1
CCNCC	x	x	-4%	6%	x
CCCCn1c(O)c(C(C)=NCc2cc(OC)cc(OC)c2)c(=O)[nH]c1=O	23µM*	0%	-11%	7%	-12
O=C1NC(=S)NC(=O)C1=Cc1cccn1-c1ccc(O)cc1	u	0%	8.9µM*	2.8µM*	-8
Cc1ccccc1Cn1cnc2c(oc3ccccc32)c1=O	u	0%	26%	4µM*	-6
C[C@@H]1O[C@@H](O[C@@H]2C=C3CC[C@@H]4C(CC[C@]5(C)[C@@H](c6ccc(=O)oc6)CC[C@]45O)[C@@]3(C)CC2)[C@H](O)[C@H](O)[C@H]1O (some centres not stated)	u	-1%	x	x	-78*
O=C(O)c1ccccc1-c1c2cc(Br)c(=O)cc-2oc2[c]([Hg])c(O)c(Br)cc12	x	x	18µM*!	u	x
CC(C)[C@@]1(NC(=O)[C@@H]2C[C@@H]3c4cccc5[nH]cc(c45)C[C@H]3N(C)C2)O[C@@]2(O)[C@@H]3CCCN3C(=O)[C@H](Cc3ccccc3)N2C1=O	-14%	u	u	2.8µM*!	14
C[C@H]1CN([C@@H](C)CO)C(=O)c2cc(NC(=O)C3CCCCC3)ccc2O[C@H]1CN(C)Cc1ccc(-c2ccccc2)cc1	10µM*	1%	x	x	-6
Cc1cccc(NP(=O)(Oc2ccccc2F)Oc2ccccc2F)c1	18µM*	-1%	-19%	u	-2
O=NN(c1ccccc1)c1ccccc1	x	x	19%	3%	x
O=[N+]([O-])c1cccc(O)c1	17%	0%	-15%	30%	0
SMILES	ELG1 DNA repair	B2AR arrestin	Gal4-VP16 FLuc	RORgamma inh	TSHR antag
CCC1(CC)CCNC1=O	x	x	0%	-1%	x
Cc1ccc(C)c(NP(=O)(Oc2ccccc2)Oc2ccccc2)c1	8.2µM*	-1%	-1%	-14%	27
C=C(C)Cn1c(-c2cccs2)n[nH]c1=S	11%	-1%	14µM*	13µM*	-1
Cc1ccc(N=C=O)cc1N=C=O	x	x	12%	u	x
CC(=O)C1=C(O)[C@@H]2[C@@H]3c4c[nH]c5cccc(c45)C[C@@H]3C(C)(C)N2C1=O	x	x	-30%	-32%	x
O=c1[nH]c(=S)[nH]c(O)c1/C=C1/C=c2ccccc2=N1	u	0%	13µM*	13µM*	-4
Cc1cc(-c2n[nH]c(=S)n2CC(C)C)cs1	-2%	-1%	u	5µM*	-7
C=C(C)C(=O)CP(=O)(OCC)OCC	x	x	5%	u	x
OC(c1ccc(Cl)cc1)(c1cncnc1)c1ccccc1Cl (configuration not stated)	x	x	-1%	24%	x
Cc1occc1C(=O)Nc1ccccc1	x	x	4%	35%	x
COC(=O)C12C/C=C\Cc3ccccc3[C@@H]1CNC2=O (some centres not stated)	x	x	-3%	-17%	x
CC(C)c1cccc(O)c(=O)c1	u	0%	2.8µM*!	2µM*	-8
CN(C)c1ccc(NC(=O)CN2C(=O)CN=C(c3ccccc3)c3cc(Cl)ccc32)cc1	u	0%	0%	5%	12
CCCCC/C=C\C/C=C\C/C=C\CCCCC(=O)NCCO	x	x	-7%	-20%	x
Cc1ccc(NC(=O)c2cn(CCC#N)nc2-c2ccc3c(c2)OCCO3)c([N+](=O)[O-])c1	18µM*	0%	5%	9%	29
C[C@@H]1CC[C@H]2[C@@H](C)C(=O)O[C@@H]3OC4(C)CC[C@@H]1[C@]32OO4	x	x	2%	-8%	x
CCC(=NCc1cc(OC)cc(OC)c1)c1c(O)n(C2CCCCC2)c(=O)[nH]c1=O	16µM*	0%	u	24%	3
COCCN(C(=O)CCl)c1c(C)cccc1C	x	x	11%	10%	x
COc1cc(C=C2C(=O)NC(=O)NC2=O)ccc1OCc1ccc([N+](=O)[O-])cc1	u	0%	0%	4%	11
CC(=O)OC[C@]12C[C@H](OC(=O)CC(C)C)C(C)=C[C@H]1O[C@H]1[C@H](O)[C@@H](OC(C)=O)[C@@]2(C)[C@]12CO2	x	x	-90%	0.025µM*	x
Cc1ccc(S(=O)(=O)NP(=O)(Oc2ccccc2)Oc2ccccc2)cc1	0%	0%	6%	1%	-6
CC1CCN(C(=O)c2ncn(C)c2C(=O)N2CCC(C)CC2)CC1	u	0%	x	x	24
CC(C)c1ccc(N2C(=O)NC(=O)/C(=C\C=C\c3ccco3)C2=O)cc1	u	0%	4.5µM*	u	-18
CCn1c(O)c(/C=N/NC(=O)c2ccccc2)c(=O)[nH]c1=S	u	0%	u	7.1µM*	-2

Compound activity deposited in PubChem BioAssay by National Center for Advancing Translational Sciences (NCATS).
